Screening data deposited in PubChem by National Center for Advancing Translational Sciences (NCATS).
LmPK inhibitor = inhibitors of Leishmania mexicana pyruvate kinase; Q27686; purified LmPK, Kinase-Glo ATP luminescence, 1 h; Potency, µM (highest dose often 57.5 µM), inactives show at the highest dose activity change, negative = inhibition, hits mostly inhibitors; 290,000 tested, 0.37% active; AID 1721; also: potency is read from the fitted curve at half-maximal effect; % is scaled to controls: 0 for no effect and ±100 for the full control effect
Target sequence (Q27686 whole entry, looked up): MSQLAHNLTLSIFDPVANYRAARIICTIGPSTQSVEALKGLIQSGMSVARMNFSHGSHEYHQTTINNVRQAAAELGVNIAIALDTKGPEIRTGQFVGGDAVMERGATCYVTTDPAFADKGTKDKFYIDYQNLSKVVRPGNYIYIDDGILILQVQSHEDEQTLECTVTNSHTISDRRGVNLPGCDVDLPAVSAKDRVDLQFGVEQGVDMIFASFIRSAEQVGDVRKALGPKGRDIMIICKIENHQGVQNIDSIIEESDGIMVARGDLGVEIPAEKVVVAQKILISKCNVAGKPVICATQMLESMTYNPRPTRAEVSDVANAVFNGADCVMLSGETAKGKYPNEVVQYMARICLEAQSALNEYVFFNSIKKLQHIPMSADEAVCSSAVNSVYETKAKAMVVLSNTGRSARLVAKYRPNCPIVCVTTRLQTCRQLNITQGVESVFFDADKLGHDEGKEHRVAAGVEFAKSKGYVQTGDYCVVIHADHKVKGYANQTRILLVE
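0.1 nM LmPK, 0.5 mM PEP, 0.1 mM ADP; 50 mM imidazole pH 7.2, 7 mM MgCl2, 50 mM KCl; 1 h RT. Kinase-Glo luminescence readout, normalized to no-enzyme (full inhibition) and uninhibited wells.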
CHX counter = counter-screen hit for Shiga toxin inhibitors, cycloheximide. 300,000 tested, 12% active. cell reporter, cycloheximide protein synthesis inhibition counterscreen. max response, %. AID 2314; in the data active = max response mostly above about 13%, no sharp cut-off; inactive = mostly below about 14%; also: read at 38.3 µM for the half of the compounds with a filed dose; 0% is about no effect
RE007 growth inh = less growth of the S. pombe RE007 Vpr strain; S. pombe RE007 Vpr strain, BacTiter-Glo ATP luminescence, 24 h; Potency, µM (top dose mostly 92.2 µM), for inactives: at the top dose activity change, negative = less growth, usual class: inhibitors; 360,000 tested, 0.21% active; AID 651644; active = well fitted falling curve with a large enough effect; inconclusive = small, poorly fitted or top-dose-only effect; inactive = no such curve, though single readings can be large or run the other way; also: potency is read from the fitted curve at half-maximal effect; % is scaled to controls: 0 for no effect and ±100 for the full control effect; nearly all actives have a fitted effect of over 50% in size
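Fission yeast strain RE007, carrying one chromosomally integrated HIV-1 vpr copy, was seeded at OD 0.01 in PMG+AL medium with 23 nL pinned compound. After 24 h at 30 °C and 99% humidity, viability was read by BacTiter-Glo luminescence.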
Shiga toxin inh = inhibitors of Shiga toxin in Vero cells; Vero cells, Shiga toxin protein synthesis inhibition reporter; inhibition, % at 38.7 µM; 290,000 tested, 9.2% active; AID 2315; in the data active = inhibition mostly above about 28%, no sharp cut-off; inactive = mostly below about 43%; also: 0% is about no effect
Giardia FBPA inh-1 = blocks Giardia fructose-bisphosphate aldolase activity. A8B2U2. Potency, µM (titrated, usually from 59.6 µM), inactives show at the highest dose activity, negative = inhibition, usual class: inhibitors. AID 2451. purified Giardia FBPA. 290,000 tested, 0.71% active; also: potency is read from the fitted curve at half-maximal effect; % is scaled to controls: 0 for no effect and ±100 for the full control effect; nearly all actives have a fitted effect of over 55% in size
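Giardia FBPA (40 nM reagent) was preincubated 10 min at RT with compound (up to 57.5 uM final), then substrate plus GAPDH/TPI/NAD/arsenate coupling system with diaphorase/resazurin was added; resorufin fluorescence (525/598 nm) was read after 20 min.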
TbPYK inhibitor = inhibitors of Trypanosoma brucei pyruvate kinase; Q57TT1; TbPYK enzyme, Kinase-Glo Plus ATP luminescence, 45 min; Potency, µM (highest dose often 76.8 µM), inactives show at the top dose activity, negative = inhibition, most hits filed as inhibitors; 410,000 tested, 0.12% active; AID 624173; also: potency is read from the fitted curve at half-maximal effect; % is scaled to controls: 0 for no effect and ±100 for the full control effect; nearly all actives have a fitted effect of over 50% in size
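Luminescent Kinase-Glo Plus end-point after 45 min room-temperature reaction of T. brucei pyruvate kinase started with 130 uM ADP (final). Buffer TEA 50 mM pH 7.2 with KCl, MgCl2, BSA, Tween-20; titration-based qHTS with fitted concentration-effect curves.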
Giardia growth = Giardia lamblia growth inhibition; shares compounds with Giardia FBPA inh-1; AID 2785; Potency, µM (series often up to 57.5 µM), for the others: top-dose activity change, negative = inhibition, usual class: inhibitors; 1,500 tested, 5% active; Giardia lamblia trophozoite growth inhibition;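 also: potency is read from the fitted curve at half-maximal effect; trophozoites exposed to compound for 48 h at 37 °C; % is scaled to controls: 0 for no effect and ±100 for the full control effect; nearly all actives have a fitted effect of over 70% in size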
Mammal cell tox = counter-screen for Giardia aldolase inhibitors: mammalian cell toxicity | Potency, µM (titrated, usually from 57.5 µM), for inactives: at the highest dose viability change, negative = toxicity, usual class: inhibitors | mammalian cell viability counter-screen, qHTS | AID 2786 | 1,500 tested, 4% active | shares compounds with Giardia FBPA inh-1;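 also: Chinese hamster ovary cells used as mammalian cytotoxicity surrogate; viability measured as cellular ATP by luminescence; potency is read from the fitted curve at half-maximal effect; compound exposure lasted 48 h before reading; % is scaled to controls: 0 for no effect and ±100 for the full control effect; nearly all actives have a fitted effect of over 60% in size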
Giardia FBPA inh-2 = confirmation of Giardia fructose-bisphosphate aldolase inhibitors | shares compounds with Giardia FBPA inh-1 | purified Giardia aldolase enzyme activity, qHTS | Potency, µM (titrated, usually from 57.5 µM), for inactives: at the top dose activity change, negative = inhibition, hits mostly inhibitors | 1,500 tested, 5% active | AID 2787; also: potency is read from the fitted curve at half-maximal effect; % is scaled to controls: 0 for no effect and ±100 for the full control effect; nearly all actives have a fitted effect of over 45% in size
Rabbit FBPA inh = blocks rabbit muscle aldolase in Giardia aldolase selectivity test; Potency, µM (titrated, usually from 57.5 µM), for inactives: top-dose activity, negative = inhibition, most hits filed as inhibitors; shares compounds with Giardia FBPA inh-1; Rabbit muscle FBPA enzyme inhibition, selectivity counter-screen; 1,500 tested, 4% active; also: potency is read from the fitted curve at half-maximal effect; % is scaled to controls: 0 for no effect and ±100 for the full control effect; nearly all actives have a fitted effect of over 60% in size
GAPDH counter = counter-screen for Giardia aldolase inhibitors: GAPDH coupling enzyme; AID 2795; 1,500 tested, 6% active; GAPDH coupling enzyme counterscreen, biochemical, qHTS; Potency, µM (highest dose often 57.5 µM), inactives show at the highest dose activity change, negative = inhibition, most hits filed as inhibitors; shares compounds with Giardia FBPA inh-1; also: potency is read from the fitted curve at half-maximal effect; % is scaled to controls: 0 for no effect and ±100 for the full control effect; nearly all actives have a fitted effect of over 55% in size
An asterisk follows results filed as active; ? = inconclusive; · = no result given; ! = not confirmed by another sample; [ ] = another dose, or the depositor's remark. The full list was thinned out, with hits kept by preference. Unless noted, calls follow the shape of the dose curve; as a rule, active = well fitted curve in the direction sought with a large enough effect; inconclusive = small, poorly fitted or top-dose-only effect, or another doubt; inactive = no such curve, though single readings can be large; an effect the other way counts as inactive or inconclusive.

SMILES | LmPK inhibitor | CHX counter | RE007 growth inh | Shiga toxin inh | Giardia FBPA inh-1 | TbPYK inhibitor | Giardia growth | Mammal cell tox | Giardia FBPA inh-2 | Rabbit FBPA inh | GAPDH counter
O=C1NC[C@H](Cc2ccccc2)N(C[C@@H]2CCCN2C[C@H](Cc2ccccc2)N2C[C@H](Cc3ccccc3)N(CCc3ccccc3)C(=O)C2=O)C1=O | · | · | -9% | · | · | -15% | · | · | · | · | ·
COc1cc(N=c2ssnc2Cl)cc(OC)c1OC | -1% | -2 | -16% | -8 | 20µM* | ? | -4%[10.4 µM] | 5% | -28% | 32µM* | -6%
CC1CCN(C(=O)CSc2nnc(CNC(=O)c3ccc(S(=O)(=O)N(C)C)cc3)o2)CC1 | -7% | -2 | -13% | -9 | -14% | 0% | · | · | · | · | ·
Clc1cccc(OCCn2ccnc2)c1 | -3% | -1 | 7% | -3 | 35µM* | 10% | ? | 11% | 11% | 11% | 18%
Nn1c(C2COc3ccccc3O2)n[nH]c1=S (configuration not stated) | 2% | 9 | -16% | 12 | 6.3µM* | -10% | -15%[38.3 µM] | -4% | ? | ? | ?
COc1ccc(CN2CCN(S(=O)(=O)c3ccc(NC(C)=O)cc3)CC2)cc1OC | 0% | 14 | 0% | -9 | -29% | 6% | · | · | · | · | ·
O=C(CN1C(=O)NC2(CCCC2)C1=O)OCCOc1ccc(Br)cc1 | · | · | 1% | · | · | 2% | · | · | · | · | ·
CCCNC(=O)N1CCN(S(=O)(=O)c2ccc3c(ccn3C)c2)CC1 | · | · | · | · | · | -12% | · | · | · | · | ·
COc1ccc(CCNC(=O)c2cc(S(=O)(=O)N3CCOCC3)cn2C)cc1OC | -3% | 1 | 2% | -6 | 0% | 6% | · | · | · | · | ·
O=C(Cc1c[nH]c2ccccc12)NCc1ccncc1 | -2% | -1 | 0% | -6 | · | 2% | · | · | · | · | ·
COc1ccc(N)cc1-n1c(C)ccc1C | -9% | 25* | -4% | 37* | ? | -22% | 12%[38.3 µM] | 3% | ? | ? | 8.9µM*
Cc1nc(COC(=O)c2cc(O)c3ccccc3c2O)cs1 | -6% | 17 | -10% | 8 | 20µM* | ? | -13%[10.4 µM] | -6% | ? | ? | ?
COc1ccc(N2C(=O)CC(NNc3ncc(Cl)cc3Cl)C2=O)cc1 (configuration not stated) | -4% | 11 | -17% | -5 | 16µM* | 4% | -1%[10.4 µM] | -13% | 12% | 5% | 8%
Nc1cccc2[nH]c(C(F)(F)F)nc12 | -23% | 9 | -19% | -3 | 20µM* | -24% | -22% | ? | ? | -13% | -24%
C=CCc1cc(OC)ccc1OCCCCn1cncn1 | -2% | -3 | -4% | 3 | 32µM* | 15% | ? | 12% | 1% | 13% | -7%
COCCn1c(NC(=S)NC(=O)C2CC2)cc(=O)[nH]c1=O | -5% | -1 | 1% | -7 | 7.1µM* | 0% | 24% | 4% | 1% | -1% | 14%
CN1CCN(CC(=O)Nc2ccc(S(=O)(=O)N(C)C)cc2)CC1 | -10% | 9 | 2% | 8 | 14µM* | -2% | ? | -10% | 5% | -4% | 1%
COC(=O)Cc1[nH]n(-c2nc3ccccc3s2)c(=O)c1C(C)=Nc1ccc(Cl)cc1 | -22% | 39* | ? | 70* | 16µM* | -14% | ? | -24% | 3% | 18% | 13%
CS(=O)(=O)N(CCc1ccccc1)CC(=O)N1CCc2ccccc2C1 | -1% | -4 | 15% | -11 | -15% | 2% | · | · | · | · | ·
CC(=O)Nc1cccc(-c2csc(NCc3ccccc3)n2)c1 | 0% | 11* | -15% | 3 | 20µM* | -15% | 18% | -7% | 8% | 8% | 5%
Cc1ccc2c(c1)C1CN(C)CCC1N2C(=S)NC(=O)c1ccc(Br)cc1 (configuration not stated) | 5% | 1 | 4% | -4 | 16µM* | -13% | 8.9µM* | -8% | -12% | 6% | 7%
O=C(N/N=C/c1cccs1)c1cncc(Br)c1 | -1% | 20 | -7% | 38 | 2% | -5% | · | · | · | · | ·
O=C(O)CC1OCC=C2CN3CCC45C6=CC(=O)C(=O)C([N+](=O)[O-])=C6NC4C1C2CC35 (configuration not stated) | -12% | -1 | -4% | -1 | 1.3µM* | 1% | 13µM* | -11% | 4.5µM* | 8.9µM* | 4µM*
Cc1[nH]n(-c2ccccc2)c(=O)c1/C=N/Nc1nncc(-c2ccccc2)n1 | -18% | -1 | -24% | 2 | 7.9µM* | 1% | ? | 20µM* | -16% | -3% | -8%
